The target of experiment [1] is POU1 (OCT1 POU domain) (human, UniProt P14859 260-458). In words: EMSA-SELEX-seq; no BOB1; 20 mM Tris-HCl pH 7.6, 140 mM NaCl, 10% glycerol, 0.5 mM EDTA, 0.05% Triton X-100, 0.1 mg/mL BSA, 0.1 mg/mL poly(dI-dC), 5 mM DTT, room temperature, 20 min; high values mean tight binding. Conditions: protein: recombinant; dsDNA, one strand shown. The essentials: (§1)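 After expression in E. coli BL21, tagged POU-domain proteins were purified under denaturing conditions and then renatured. Each binding reaction held 30 ng protein and 300 ng of a PCR-amplified double-stranded random 35-nt library in 20 μL Tris–HCl pH 7.6 binding buffer, with or without 28 ng coactivator protein, for 20 min at RT. Bands holding complexes were cut from native 6% PAGE, eluted and PCR-amplified across four rounds, and the output was Illumina-sequenced. The value given for binding preference is the share, in percent, of sequenced 8-mers fitting a motif pattern.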
Chain of POU1 (OCT1 POU domain) (P14859 260-458): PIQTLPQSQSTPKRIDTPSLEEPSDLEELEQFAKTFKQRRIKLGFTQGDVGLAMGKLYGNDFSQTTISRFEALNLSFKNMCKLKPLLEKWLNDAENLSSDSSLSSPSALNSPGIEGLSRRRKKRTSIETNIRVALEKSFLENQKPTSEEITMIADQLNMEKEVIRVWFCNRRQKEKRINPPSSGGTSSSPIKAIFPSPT

Experiment [2] concerns the target T1, POU2 (OCT2 POU domain) (human, UniProt P09086 175-386).
T1 sequence: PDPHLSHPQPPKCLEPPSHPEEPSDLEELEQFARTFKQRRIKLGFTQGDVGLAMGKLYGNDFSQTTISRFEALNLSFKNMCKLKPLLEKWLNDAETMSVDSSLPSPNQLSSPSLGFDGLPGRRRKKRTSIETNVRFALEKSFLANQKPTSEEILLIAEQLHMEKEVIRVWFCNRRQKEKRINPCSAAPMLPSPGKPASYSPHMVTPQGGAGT
The experiment is described as above. To be noted: protein: recombinant; dsDNA, one strand shown. The essentials: as §1

Experiment [3] has as its target POU1 (OCT1 POU domain);BOB1 (OBF1, OCA-B) (human;human, UniProt P14859;Q16633 260-458;1-256, |). In words: EMSA-SELEX-seq; with BOB1 (ternary complex band); 20 mM Tris-HCl pH 7.6, 140 mM NaCl, 10% glycerol, 0.5 mM EDTA, 0.05% Triton X-100, 0.1 mg/mL BSA, 0.1 mg/mL poly(dI-dC), 5 mM DTT, room temperature, 20 min; high values mean tight binding. Conditions: protein: recombinant;recombinant; copies: 1;1; dsDNA, one strand shown. The essentials:
as §1

Experiment [4] concerns the target T2, POU2 (OCT2 POU domain);BOB1 (OBF1, OCA-B) (human;human, UniProt P09086;Q16633 175-386;1-256, |).
T2 sequence 1: T1 sequence
T2 sequence 2: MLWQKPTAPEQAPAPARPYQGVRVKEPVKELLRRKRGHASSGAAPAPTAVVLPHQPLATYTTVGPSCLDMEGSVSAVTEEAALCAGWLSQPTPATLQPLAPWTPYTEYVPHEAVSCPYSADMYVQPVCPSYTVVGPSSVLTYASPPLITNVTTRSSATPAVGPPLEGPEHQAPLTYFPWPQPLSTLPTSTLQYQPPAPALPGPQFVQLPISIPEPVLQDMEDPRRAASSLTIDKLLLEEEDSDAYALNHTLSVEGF
Described as above. To be noted: protein: recombinant;recombinant; copies: 1;1; dsDNA, one strand shown. Summed up: as §1

For the sequence AGGTTAAG, the binding signal in experiment [1] is 0.0522 % of ANNNNAAN 8-mers; in experiment [2], 0.0639 % of ANNNNAAN 8-mers; in experiment [3], 0.0542 % of ANNNNAAN 8-mers; in experiment [4] it was 0.052 % of ANNNNAAN 8-mers.
For ATGAGAAG, in that order: 0.0709 % of ANNNNAAN 8-mers, 0.088 % of ANNNNAAN 8-mers, 0.0652 % of ANNNNAAN 8-mers and 0.0553 % of ANNNNAAN 8-mers.
On to ACATAAAT, for which the binding signal was 0.23 % of ANNNNAAN 8-mers in experiment [1], 0.251 % of ANNNNAAN 8-mers in experiment [2], 0.117 % of ANNNNAAN 8-mers in experiment [3] and 0.177 % of ANNNNAAN 8-mers in experiment [4].
For AATATAAT, in that order: 0.213 % of ANNNNAAN 8-mers, 0.286 % of ANNNNAAN 8-mers, 0.137 % of ANNNNAAN 8-mers and 0.133 % of ANNNNAAN 8-mers.
The like results for AAAGAAAG were, in that order, 0.0679 % of ANNNNAAN 8-mers, 0.0719 % of ANNNNAAN 8-mers, 0.08 % of ANNNNAAN 8-mers and 0.0619 % of ANNNNAAN 8-mers.
The like results for ATGTTAAT were, in that order, 1.39 % of ANNNNAAN 8-mers, 1.31 % of ANNNNAAN 8-mers, 0.208 % of ANNNNAAN 8-mers and 0.24 % of ANNNNAAN 8-mers.
Turning to ACAACAAG, the binding signal was 0.0248 % of ANNNNAAN 8-mers in experiment [1], 0.0167 % of ANNNNAAN 8-mers in experiment [2], 0.0187 % of ANNNNAAN 8-mers in experiment [3] and 0.014 % of ANNNNAAN 8-mers in experiment [4].
For AATAAAAA, in that order: 0.137 % of ANNNNAAN 8-mers, 0.132 % of ANNNNAAN 8-mers, 0.125 % of ANNNNAAN 8-mers and 0.0958 % of ANNNNAAN 8-mers.
In the case of ATGAGAAT, the binding signal was 0.101 % of ANNNNAAN 8-mers in experiment [1], 0.134 % of ANNNNAAN 8-mers in experiment [2], 0.0784 % of ANNNNAAN 8-mers in experiment [3] and 0.106 % of ANNNNAAN 8-mers in experiment [4].
For ACTAGAAC, in that order: 0.016 % of ANNNNAAN 8-mers, 0.0207 % of ANNNNAAN 8-mers, 0.0144 % of ANNNNAAN 8-mers and 0.0149 % of ANNNNAAN 8-mers.
Turning to ATCTCAAG, the binding signal in experiment [1] was 0.0313 % of ANNNNAAN 8-mers; in experiment [2], 0.0368 % of ANNNNAAN 8-mers; in experiment [3] it was 0.039 % of ANNNNAAN 8-mers; in experiment [4], 0.0413 % of ANNNNAAN 8-mers.
For ACACCAAG, in that order: 0.0103 % of ANNNNAAN 8-mers, 0.0178 % of ANNNNAAN 8-mers, 0.0129 % of ANNNNAAN 8-mers and 0.0124 % of ANNNNAAN 8-mers.
For ATTGGAAA, in that order: 0.0927 % of ANNNNAAN 8-mers, 0.0794 % of ANNNNAAN 8-mers, 0.11 % of ANNNNAAN 8-mers and 0.0735 % of ANNNNAAN 8-mers.
Take ACGTAAAA: the binding signal in experiment [1] is 0.0648 % of ANNNNAAN 8-mers; in experiment [2], 0.0529 % of ANNNNAAN 8-mers; in experiment [3] it was 0.0823 % of ANNNNAAN 8-mers; in experiment [4], 0.0537 % of ANNNNAAN 8-mers.
The like results for AAGCTAAT were, in that order, 0.0969 % of ANNNNAAN 8-mers, 0.136 % of ANNNNAAN 8-mers, 0.0527 % of ANNNNAAN 8-mers and 0.0644 % of ANNNNAAN 8-mers.
Turning to ACAGAAAC, the binding signal in experiment [1] is 0.0278 % of ANNNNAAN 8-mers; in experiment [2] it was 0.0259 % of ANNNNAAN 8-mers; in experiment [3], 0.0269 % of ANNNNAAN 8-mers; in experiment [4], 0.0231 % of ANNNNAAN 8-mers.
With ATTACAAT, the binding signal in experiment [1] was 0.195 % of ANNNNAAN 8-mers; in experiment [2], 0.26 % of ANNNNAAN 8-mers; in experiment [3] it was 0.0847 % of ANNNNAAN 8-mers; in experiment [4] it was 0.0966 % of ANNNNAAN 8-mers.
For AAGTTAAA, in that order: 0.0858 % of ANNNNAAN 8-mers, 0.0857 % of ANNNNAAN 8-mers, 0.0901 % of ANNNNAAN 8-mers and 0.071 % of ANNNNAAN 8-mers.
For AGTATAAC, the binding signal was 0.0278 % of ANNNNAAN 8-mers in experiment [1], 0.0328 % of ANNNNAAN 8-mers in experiment [2], 0.0226 % of ANNNNAAN 8-mers in experiment [3] and 0.0248 % of ANNNNAAN 8-mers in experiment [4].
As to AATGAAAG, the binding signal is 0.0751 % of ANNNNAAN 8-mers in experiment [1], 0.088 % of ANNNNAAN 8-mers in experiment [2], 0.0901 % of ANNNNAAN 8-mers in experiment [3] and 0.0718 % of ANNNNAAN 8-mers in experiment [4].
The like results for AAGAAAAG were, in that order, 0.0732 % of ANNNNAAN 8-mers, 0.0633 % of ANNNNAAN 8-mers, 0.0905 % of ANNNNAAN 8-mers and 0.0652 % of ANNNNAAN 8-mers.
The like results for ACCCGAAG were, in that order, 0.0126 % of ANNNNAAN 8-mers, 0.0109 % of ANNNNAAN 8-mers, 0.0129 % of ANNNNAAN 8-mers and 0.0132 % of ANNNNAAN 8-mers.
For ATTTAAAT, in that order: 2.83 % of ANNNNAAN 8-mers, 2.38 % of ANNNNAAN 8-mers, 0.709 % of ANNNNAAN 8-mers and 0.832 % of ANNNNAAN 8-mers.
On to ACCTGAAT, for which the binding signal was 0.0583 % of ANNNNAAN 8-mers in experiment [1], 0.0656 % of ANNNNAAN 8-mers in experiment [2], 0.0359 % of ANNNNAAN 8-mers in experiment [3] and 0.0438 % of ANNNNAAN 8-mers in experiment [4].
Take AATAGAAC: the binding signal was 0.0381 % of ANNNNAAN 8-mers in experiment [1], 0.0541 % of ANNNNAAN 8-mers in experiment [2], 0.0382 % of ANNNNAAN 8-mers in experiment [3] and 0.0462 % of ANNNNAAN 8-mers in experiment [4].
The like results for AACTAAAT were, in that order, 0.0778 % of ANNNNAAN 8-mers, 0.0811 % of ANNNNAAN 8-mers, 0.0667 % of ANNNNAAN 8-mers and 0.0594 % of ANNNNAAN 8-mers.
As for ACTTTAAT, the binding signal in experiment [1] is 0.0824 % of ANNNNAAN 8-mers; in experiment [2], 0.103 % of ANNNNAAN 8-mers; in experiment [3] it was 0.0558 % of ANNNNAAN 8-mers; in experiment [4], 0.066 % of ANNNNAAN 8-mers.
For ATAACAAA, in that order: 0.098 % of ANNNNAAN 8-mers, 0.0909 % of ANNNNAAN 8-mers, 0.1 % of ANNNNAAN 8-mers and 0.0883 % of ANNNNAAN 8-mers.
For ATCCGAAG, in that order: 0.0275 % of ANNNNAAN 8-mers, 0.0299 % of ANNNNAAN 8-mers, 0.0304 % of ANNNNAAN 8-mers and 0.0338 % of ANNNNAAN 8-mers.
Consider ACGAGAAG, for which the binding signal was 0.0217 % of ANNNNAAN 8-mers in experiment [1], 0.0288 % of ANNNNAAN 8-mers in experiment [2], 0.0269 % of ANNNNAAN 8-mers in experiment [3] and 0.0347 % of ANNNNAAN 8-mers in experiment [4].
For ATGCTAAA, in that order: 0.273 % of ANNNNAAN 8-mers, 0.293 % of ANNNNAAN 8-mers, 0.0691 % of ANNNNAAN 8-mers and 0.0817 % of ANNNNAAN 8-mers.
The like results for ACTGTAAA were, in that order, 0.0404 % of ANNNNAAN 8-mers, 0.042 % of ANNNNAAN 8-mers, 0.0406 % of ANNNNAAN 8-mers and 0.0388 % of ANNNNAAN 8-mers.
The like results for AACAGAAC were, in that order, 0.0183 % of ANNNNAAN 8-mers, 0.0242 % of ANNNNAAN 8-mers, 0.018 % of ANNNNAAN 8-mers and 0.0231 % of ANNNNAAN 8-mers.
Turning to ATAGAAAC, the binding signal in experiment [1] is 0.0328 % of ANNNNAAN 8-mers; in experiment [2] it was 0.0455 % of ANNNNAAN 8-mers; in experiment [3], 0.0339 % of ANNNNAAN 8-mers; in experiment [4], 0.0355 % of ANNNNAAN 8-mers.
For AGGCTAAT, in that order: 0.133 % of ANNNNAAN 8-mers, 0.197 % of ANNNNAAN 8-mers, 0.0675 % of ANNNNAAN 8-mers and 0.0908 % of ANNNNAAN 8-mers.
Turning to AATCCAAT, the binding signal in experiment [1] is 0.0507 % of ANNNNAAN 8-mers; in experiment [2], 0.0552 % of ANNNNAAN 8-mers; in experiment [3] it was 0.0605 % of ANNNNAAN 8-mers; in experiment [4] it was 0.0504 % of ANNNNAAN 8-mers.
Regarding ATTGGAAC, the binding signal is 0.0313 % of ANNNNAAN 8-mers in experiment [1], 0.0426 % of ANNNNAAN 8-mers in experiment [2], 0.0304 % of ANNNNAAN 8-mers in experiment [3] and 0.0388 % of ANNNNAAN 8-mers in experiment [4].

The values are drawn from PMC10812921, “Transcriptional Coactivator BOB1 (OBF1, OCA-B) Modulates the Specificity of DNA Recognition by the POU-Domain Factors OCT1 and OCT2 in a Monomeric Configuration”.
